The values that follow come from PubChem BioAssay (EPA / NIEHS).

The term AC50 denotes the midpoint of the concentration-response curve, whichever way the signal moves.

Results filed as inconclusive are left out. The source made the active and inactive calls. Rule for the calls, unless noted: active = hit-call score of the fitted dose curve at least 0.9, where 1 is the maximum; inconclusive = response in the unintended direction; inactive = score below 0.9.

A short description of experiment [1]: CCTE_Deisenroth_5AR_NBTE_donor: CCTE's 5alpha-reductase NanoBRET Target Engagement Assay […], Deisenroth Lab (AID 2284319; active = hit-call score of the fitted dose curve at least 0.9, where 1 is the maximum; inactive = score below 0.9). As to conditions: actives raise or lower the signal. The method in brief:
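HEK293T cells transiently expressing SRD5A2-NanoLuc, exposed 5 h to chemicals (8 points, 10 nM - 29.9 uM), with testosterone tracer for the final 2 h. Donor luminescence at 460 nm read after Nano-Glo substrate plus extracellular NanoLuc inhibitor; bidirectional fit versus DMSO.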
On the technique in general: Bioluminescence resonance energy transfer reports proximity on the nanometre scale.

Experiment [2] can be described thus: CCTE_Deisenroth_5AR_NBTE_acceptor: CCTE's 5alpha-reductase NanoBRET Target Engagement Assay - Autofluorescence Screen, Deisenroth Lab (AID 2284321; active = hit-call score of the fitted dose curve at least 0.9, where 1 is the maximum; inactive = score below 0.9). Particulars: actives raise or lower the signal. The method in brief: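 Acceptor-channel fluorescence flags artifacts, with excitation fixed at 460 nm. Nominal 100 uM chemical samples were read in triplicate runs, and signal changes were fitted in both directions relative to DMSO.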

Experiment [3] has as its system SRD5A2 (gene 6716). Put plainly: CCTE_Deisenroth_5AR_NBTE_ratio: CCTE's 5alpha-reductase NanoBRET Target Engagement Assay - Ratio, Deisenroth Lab (AID 2284322; active = hit-call score of the fitted dose curve at least 0.9, where 1 is the maximum; inactive = score below 0.9). As to conditions: actives raise or lower the signal. The procedure, abridged:
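HEK293T transiently expressing SRD5A2-NanoLuc; cells exposed to chemical (8-point, 10 nM - 29.9 uM) for 5 h total, testosterone tracer added for final 2 h. NanoBRET acceptor/donor ratio (650/460 nm), bidirectional fit vs DMSO.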

The nature of experiment [4]: CPHEA_Stoker_NIS_Cytotoxicity: Cytotoxicity Assessment for CPHEA's Radioactive Iodide Uptake (RAIU) Assay for Sodium/Iodide Symporter (NIS) Inhibition, Stoker and Laws Labs (AID 2283897). The procedure, abridged:
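hNIS-HEK293T-EPA cells, human NIS expressed in HEK293T, treated 2 h with chemicals (0.001–100 uM, 0.5% final DMSO). ATP content read by CellTiter-Glo luminescence; loss of signal analysed relative to DMSO.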

A short description of experiment [5]: STM_H9_OrnCyssISnorm_ratio: Stemina devTOX quickPredict H9 human embryonic stem cell (hESC)-based Assay for Ornithine (ORN):Cystine (CYSS) Ratio (AID 2283714). The method in brief:
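Undifferentiated H9 hESCs exposed 72 h, media and compound replaced every 24 h; final 24-h conditioned media deproteinized and analysed by UPLC-HRMS against C13 spike-ins. Value is the internal-standard-normalized ORN/CYSS ratio versus 0.1% DMSO.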

Experiment [6] can be described thus: STM_H9_NormalizedViability: Cytotoxicity Assessment at 120 hours in the Stemina devTOX quickPredict H9 human embryonic stem cell (hESC)-based Assay (AID 2283784). The method in brief:
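Pluripotent H9 hESCs were exposed, with chemical and media replaced every 24 h. Viability was read by CellTiter-Fluor fluorescence, background-corrected and normalized to the 0.1% DMSO neutral control per plate. Loss of signal was fitted.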

Experiment [7] is described as follows: CCTE_Shafer_MEA_acute_per_network_burst_electrodes_number_mean: CCTE's Neural Acute Assay for Mean Number of Electrodes in a Network Burst, Shafer Lab (AID 2284021; active = hit-call score of the fitted dose curve at least 0.9, where 1 is the maximum; inactive = score below 0.9;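 note: curves fitted for decreases only so hits reduce electrodes per burst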). The method in brief: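 Percent change from baseline was computed as mean electrode count per network burst, comparing 40 min recordings before and during compound (0.03-40 uM) exposure. Cultures were rat cortical neurons at DIV 13 or 15, recorded on MEAs at 37 C with an adaptive 8x rms threshold.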

The nature of experiment [8]: CCTE_Shafer_MEA_acute_network_burst_percentage: CCTE's Neural Acute Assay for Percentage of Network Bursts, Shafer Lab (AID 2284022; active = hit-call score of the fitted dose curve at least 0.9, where 1 is the maximum; inactive = score below 0.9;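 note: curves fitted for loss so actives lower network burst percentage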). The procedure, abridged: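 Network burst percentage (spikes in network bursts divided by total spikes) recorded at 37 C over 40 min baseline and 40 min after compound, 0.03-40 uM, in rat cortical cultures at DIV 13 or 15. Analysed as percent change from baseline versus DMSO.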

Experiment [9] is described as follows: CCTE_Shafer_MEA_acute_cross_correlation_HWHM: CCTE's Neural Acute Assay for Cross Correlation at Half Width at Half Maximum, Shafer Lab (AID 2284026; active = hit-call score of the fitted dose curve at least 0.9, where 1 is the maximum; inactive = score below 0.9;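 note: percent change per well from pre-dose baseline in spike cross-correlogram half width; hits are a decrease in cross-correlogram half width relative to DMSO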). The procedure, abridged:
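Per-well percent change in cross-correlogram half width at half maximum, derived from 40-min recordings before and after compound (0.03-40 uM) at 37 C. Cultures were rat cortical neurons, DIV 13 or 15, with adaptive spike detection at 8x rms.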

A short description of experiment [10]: CCTE_Shafer_MEA_acute_LDH: CCTE's Lactate Dehydrogenase Assay for Cytotoxicity in the Neural Acute Assay, Shafer Lab (AID 2284086).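 Note: active means LDH release rises above DMSO vehicle level.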 The method in brief:
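Medium from rat cortical neuron MEA cultures sampled right after the 40 min compound-exposure recording; released LDH measured by absorbance at 490 nm. Analyzed as signal gain relative to DMSO.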

The target of experiment [11] is human Peripheral-type Benzodiazepine Receptor (PBR), TSPO (gene 706) (UniProt P30536). Put plainly: NVS_MP_hPBR: NovaScreen (NVS) Membrane Protein Assay for human Peripheral-type Benzodiazepine Receptor (PBR) (AID 2283331).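 Note: hits reduce radioligand binding relative to DMSO baseline.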 The method in brief:
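Radioligand displacement on human colonic cell membranes, 1 h incubation; bound radioactivity by filtration and scintillation counting. Primary screen in duplicate at 25 uM single concentration, actives followed up in concentration series; loss of binding versus DMSO.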

Experiment [12] has as its target rat Peripheral-type Benzodiazepine Receptor (PBR), Tspo (gene 24230) (UniProt P16257). Description: NVS_MP_rPBR: NovaScreen (NVS) Membrane Protein Assay for rat Peripheral-type Benzodiazepine Receptor (PBR) (AID 2283335). The method in brief: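 Rat kidney membranes; radioligand binding with displacement, filter-based scintillation counting, 1 h incubation. Primary screen in duplicate at 25 uM, actives followed in concentration series; loss of binding vs DMSO.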

The target of experiment [13] is human Dopamine Transporter (DAT), SLC6A3 (gene 6531) (UniProt Q01959). Description: NVS_TR_hDAT: NovaScreen (NVS) Transporter Assay for human Dopamine Transporter (DAT) (AID 2283374).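 Note: activity means loss of bound radioligand signal relative to DMSO.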 The procedure, abridged: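 Cell-free radioligand displacement binding at human DAT, 1 h after dosing, with filtration and scintillation counting. Primary screen in duplicate at 25 uM, actives then in concentration series. Loss of bound signal versus DMSO scored.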

For experiment [14], the target named is bovine Estrogen Receptor (ER), ESR1 (gene 407238) (UniProt P49884). Description: NVS_NR_bER: NovaScreen (NVS) Nuclear Receptor Binding Assay for bovine Estrogen Receptor (ER) (AID 2283345).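 Note: actives lower the bound radioligand count which means they displace the ER ligand.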 The method in brief:
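Cell-free radioligand binding with bovine uterine membrane extracts, read 18 hours after dosing by scintillation counting. Loss of signal versus DMSO baseline indicates displacement. Primary screen run in duplicate at 25 uM, actives followed in concentration series.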

Experiment [15] deals with mouse Estrogen Receptor alpha (Era), Esr1 (gene 13982) (UniProt P19785). Description: NVS_NR_mERa: NovaScreen (NVS) Nuclear Receptor Binding Assay for mouse Estrogen Receptor alpha (Era) (AID 2283378).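 Note: hit means loss of bound radioligand signal relative to DMSO.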 The method in brief: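 Filter radiodetection of radioligand displacement from extracted receptor protein, measured 18 h post-dose. Single 25 uM concentration in duplicate initially, with concentration-series follow-up. Binding loss fitted relative to DMSO.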

The target in experiment [16] is chimpanzee Androgen Receptor (AR), AR (gene 747460) (UniProt O97775). Description: NVS_NR_cAR: NovaScreen (NVS) Nuclear Receptor Binding Assay for chimpanzee Androgen Receptor (AR) (AID 2283346). The method in brief: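 Radioligand binding to chimpanzee AR expressed in Sf9/Sf21 cells, cell-free, measured 72 h after dosing by lysate-based scintillation counting. Loss of signal vs DMSO; initial duplicate screen at 25 uM, actives retested in concentration series.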

Experiment [17] deals with Bile acid receptor (Homo sapiens) (UniProt Q96RI1). Put plainly: ATG_IR1_CIS: Attagene CIS-FACTORIAL HepG2 Assay for human Nuclear Receptor Subfamily 1 Group H Member 4 (NR1H4), IR1 submotif (AID 2282946; active = hit-call score of the fitted dose curve at least 0.9, where 1 is the maximum; inactive = score below 0.9). As to conditions: IR1 reporter transcription, actives raise or lower the signal. The method in brief:
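HepG2 cells transiently transfected with multiple cis-promoter-driven reporter units to measure endogenous transcription factor activity; 24 h exposure. Reporter mRNA read by RT-PCR, FAM labelling, HpaI digestion and capillary electrophoresis. Bidirectional fit versus DMSO.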

In experiment [18] the target is human CYP2D6, CYP2D6 (gene 1565) (UniProt P10635). Put plainly: NVS_ADME_hCYP2D6: NovaScreen (NVS) CYP450-related Enzyme Activity (ADME) Assay for human CYP2D6 (AID 2283107). The procedure, abridged:
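Fluorescence readout of recombinant CYP2D6 (insect-cell derived) activity after 1 h incubation with test chemical. Acetonitrile served as baseline, loss-of-signal direction. Single-concentration duplicate screening at 10 uM preceded concentration-response retesting.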

Experiment [19] has as its target Muscarinic acetylcholine receptor M2 (Homo sapiens) (UniProt P08172). Put plainly: NVS_GPCR_hM2: NovaScreen (NVS) G Protein-Coupled Receptor Assay for human Muscarinic, M2 Receptor (AID 2283273). The method in brief:
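Radioligand displacement on human M2 receptor membranes from CHO cells, 1 h incubation, filtration with scintillation counting. Primary screen in duplicate at 25 uM; actives retested in concentration series; loss of signal fitted versus DMSO.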

mouse Estrogen Receptor alpha (Era), Esr1 (gene 13982), sequence (P19785 whole entry, looked up): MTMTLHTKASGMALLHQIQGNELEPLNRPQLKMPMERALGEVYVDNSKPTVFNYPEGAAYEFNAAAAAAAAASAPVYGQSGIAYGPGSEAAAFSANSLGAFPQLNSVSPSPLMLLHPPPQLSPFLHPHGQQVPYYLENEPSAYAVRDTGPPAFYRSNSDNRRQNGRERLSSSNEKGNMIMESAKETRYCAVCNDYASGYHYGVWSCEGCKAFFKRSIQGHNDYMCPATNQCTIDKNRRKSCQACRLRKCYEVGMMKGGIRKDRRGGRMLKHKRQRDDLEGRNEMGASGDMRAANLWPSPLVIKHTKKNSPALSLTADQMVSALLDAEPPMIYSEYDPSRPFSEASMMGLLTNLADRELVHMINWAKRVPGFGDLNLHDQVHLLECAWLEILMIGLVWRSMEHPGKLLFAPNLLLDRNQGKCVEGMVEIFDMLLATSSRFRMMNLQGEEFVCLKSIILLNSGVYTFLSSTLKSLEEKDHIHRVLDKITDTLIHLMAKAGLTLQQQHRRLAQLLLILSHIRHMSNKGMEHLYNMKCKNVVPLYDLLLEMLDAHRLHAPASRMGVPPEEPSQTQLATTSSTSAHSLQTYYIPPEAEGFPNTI
Bile acid receptor (Homo sapiens), sequence (Q96RI1 whole entry, looked up): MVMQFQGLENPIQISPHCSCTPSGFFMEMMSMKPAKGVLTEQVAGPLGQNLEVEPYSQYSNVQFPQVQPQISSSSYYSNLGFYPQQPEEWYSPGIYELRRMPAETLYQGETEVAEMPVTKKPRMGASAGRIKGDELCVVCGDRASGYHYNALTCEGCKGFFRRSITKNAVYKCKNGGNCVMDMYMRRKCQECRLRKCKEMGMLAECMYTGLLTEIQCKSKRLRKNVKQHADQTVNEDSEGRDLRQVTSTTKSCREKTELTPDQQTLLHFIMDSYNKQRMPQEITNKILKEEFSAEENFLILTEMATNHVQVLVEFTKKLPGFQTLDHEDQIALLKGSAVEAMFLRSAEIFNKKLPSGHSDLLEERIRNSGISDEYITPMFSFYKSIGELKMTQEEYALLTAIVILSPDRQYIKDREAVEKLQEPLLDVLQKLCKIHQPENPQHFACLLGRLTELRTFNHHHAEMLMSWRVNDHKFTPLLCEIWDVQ
rat Peripheral-type Benzodiazepine Receptor (PBR), Tspo (gene 24230), sequence (P16257 whole entry, looked up): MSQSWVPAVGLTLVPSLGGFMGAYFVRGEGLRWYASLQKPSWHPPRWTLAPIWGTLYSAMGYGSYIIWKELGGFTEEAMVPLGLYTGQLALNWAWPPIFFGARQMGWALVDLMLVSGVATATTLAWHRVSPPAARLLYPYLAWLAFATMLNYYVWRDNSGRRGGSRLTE
bovine Estrogen Receptor (ER), ESR1 (gene 407238), sequence (P49884 whole entry, looked up): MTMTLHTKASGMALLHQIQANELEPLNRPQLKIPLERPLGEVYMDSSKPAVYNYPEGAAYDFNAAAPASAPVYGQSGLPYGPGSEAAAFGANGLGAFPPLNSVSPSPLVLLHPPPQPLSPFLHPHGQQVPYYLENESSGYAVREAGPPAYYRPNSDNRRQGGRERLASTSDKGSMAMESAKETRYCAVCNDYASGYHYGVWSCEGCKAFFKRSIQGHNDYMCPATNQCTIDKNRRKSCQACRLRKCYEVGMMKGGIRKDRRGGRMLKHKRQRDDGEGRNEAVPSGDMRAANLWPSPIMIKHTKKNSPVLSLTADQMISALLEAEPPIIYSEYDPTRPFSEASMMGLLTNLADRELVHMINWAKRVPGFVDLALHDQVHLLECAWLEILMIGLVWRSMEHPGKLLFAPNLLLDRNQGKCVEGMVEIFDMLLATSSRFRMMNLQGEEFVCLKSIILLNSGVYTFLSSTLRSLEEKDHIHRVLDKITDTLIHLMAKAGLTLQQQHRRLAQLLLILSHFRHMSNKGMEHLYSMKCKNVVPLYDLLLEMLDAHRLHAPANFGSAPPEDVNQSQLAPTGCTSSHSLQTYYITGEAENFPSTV
chimpanzee Androgen Receptor (AR), AR (gene 747460), sequence (O97775 whole entry, looked up): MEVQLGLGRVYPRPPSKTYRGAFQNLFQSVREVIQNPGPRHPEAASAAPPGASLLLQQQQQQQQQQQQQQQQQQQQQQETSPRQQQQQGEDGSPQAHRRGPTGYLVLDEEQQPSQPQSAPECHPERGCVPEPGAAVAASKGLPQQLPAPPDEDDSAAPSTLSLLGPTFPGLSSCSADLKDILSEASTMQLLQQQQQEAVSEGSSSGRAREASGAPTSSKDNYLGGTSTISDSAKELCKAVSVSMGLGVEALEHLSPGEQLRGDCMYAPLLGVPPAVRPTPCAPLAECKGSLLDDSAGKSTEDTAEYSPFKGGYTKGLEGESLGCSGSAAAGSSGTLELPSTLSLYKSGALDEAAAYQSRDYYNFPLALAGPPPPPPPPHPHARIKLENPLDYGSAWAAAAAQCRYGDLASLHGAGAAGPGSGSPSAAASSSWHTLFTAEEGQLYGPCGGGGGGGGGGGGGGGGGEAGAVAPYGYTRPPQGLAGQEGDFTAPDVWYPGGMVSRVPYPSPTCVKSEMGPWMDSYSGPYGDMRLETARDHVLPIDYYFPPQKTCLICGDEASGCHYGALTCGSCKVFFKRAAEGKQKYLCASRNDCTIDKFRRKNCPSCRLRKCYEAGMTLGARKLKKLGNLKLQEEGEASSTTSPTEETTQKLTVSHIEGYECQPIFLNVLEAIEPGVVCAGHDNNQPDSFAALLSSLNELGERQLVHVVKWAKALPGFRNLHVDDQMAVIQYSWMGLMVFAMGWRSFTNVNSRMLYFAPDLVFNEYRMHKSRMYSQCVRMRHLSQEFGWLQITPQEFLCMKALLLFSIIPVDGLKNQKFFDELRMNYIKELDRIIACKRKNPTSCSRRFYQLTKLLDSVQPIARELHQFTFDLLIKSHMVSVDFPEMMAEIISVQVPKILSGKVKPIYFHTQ
human Peripheral-type Benzodiazepine Receptor (PBR), TSPO (gene 706), sequence (P30536 whole entry, looked up): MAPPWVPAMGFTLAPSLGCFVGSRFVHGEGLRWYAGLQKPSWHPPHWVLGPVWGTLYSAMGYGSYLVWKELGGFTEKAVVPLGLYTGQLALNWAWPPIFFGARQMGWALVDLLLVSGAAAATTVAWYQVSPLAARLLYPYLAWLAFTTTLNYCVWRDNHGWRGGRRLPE
Muscarinic acetylcholine receptor M2 (Homo sapiens), sequence (P08172 whole entry, looked up): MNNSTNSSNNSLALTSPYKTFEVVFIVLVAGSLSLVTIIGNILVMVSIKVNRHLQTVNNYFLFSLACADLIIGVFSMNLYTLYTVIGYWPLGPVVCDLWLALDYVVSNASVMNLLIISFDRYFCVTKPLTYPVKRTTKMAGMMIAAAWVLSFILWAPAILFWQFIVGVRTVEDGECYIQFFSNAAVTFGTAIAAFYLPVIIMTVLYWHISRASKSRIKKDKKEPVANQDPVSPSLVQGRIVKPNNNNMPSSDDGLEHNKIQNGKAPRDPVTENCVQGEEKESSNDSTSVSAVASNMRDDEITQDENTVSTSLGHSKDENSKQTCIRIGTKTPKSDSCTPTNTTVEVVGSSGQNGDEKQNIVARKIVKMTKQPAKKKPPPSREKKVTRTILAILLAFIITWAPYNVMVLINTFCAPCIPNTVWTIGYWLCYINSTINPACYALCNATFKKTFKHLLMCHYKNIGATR
human CYP2D6, CYP2D6 (gene 1565), sequence (P10635 whole entry, looked up): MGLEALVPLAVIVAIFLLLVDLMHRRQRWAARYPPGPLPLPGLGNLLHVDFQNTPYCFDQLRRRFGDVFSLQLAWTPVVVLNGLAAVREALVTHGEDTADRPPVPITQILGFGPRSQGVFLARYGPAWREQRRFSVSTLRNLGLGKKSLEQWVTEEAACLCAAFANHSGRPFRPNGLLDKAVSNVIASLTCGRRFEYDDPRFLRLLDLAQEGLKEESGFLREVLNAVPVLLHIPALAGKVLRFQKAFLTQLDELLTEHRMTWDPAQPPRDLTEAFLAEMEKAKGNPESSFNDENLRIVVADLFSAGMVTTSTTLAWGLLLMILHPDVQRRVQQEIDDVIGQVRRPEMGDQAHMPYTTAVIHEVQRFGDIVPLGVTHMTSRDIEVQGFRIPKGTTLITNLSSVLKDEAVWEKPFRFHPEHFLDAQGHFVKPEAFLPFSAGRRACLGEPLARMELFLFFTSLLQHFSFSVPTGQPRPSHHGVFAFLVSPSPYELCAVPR
human Dopamine Transporter (DAT), SLC6A3 (gene 6531), sequence (Q01959 whole entry, looked up): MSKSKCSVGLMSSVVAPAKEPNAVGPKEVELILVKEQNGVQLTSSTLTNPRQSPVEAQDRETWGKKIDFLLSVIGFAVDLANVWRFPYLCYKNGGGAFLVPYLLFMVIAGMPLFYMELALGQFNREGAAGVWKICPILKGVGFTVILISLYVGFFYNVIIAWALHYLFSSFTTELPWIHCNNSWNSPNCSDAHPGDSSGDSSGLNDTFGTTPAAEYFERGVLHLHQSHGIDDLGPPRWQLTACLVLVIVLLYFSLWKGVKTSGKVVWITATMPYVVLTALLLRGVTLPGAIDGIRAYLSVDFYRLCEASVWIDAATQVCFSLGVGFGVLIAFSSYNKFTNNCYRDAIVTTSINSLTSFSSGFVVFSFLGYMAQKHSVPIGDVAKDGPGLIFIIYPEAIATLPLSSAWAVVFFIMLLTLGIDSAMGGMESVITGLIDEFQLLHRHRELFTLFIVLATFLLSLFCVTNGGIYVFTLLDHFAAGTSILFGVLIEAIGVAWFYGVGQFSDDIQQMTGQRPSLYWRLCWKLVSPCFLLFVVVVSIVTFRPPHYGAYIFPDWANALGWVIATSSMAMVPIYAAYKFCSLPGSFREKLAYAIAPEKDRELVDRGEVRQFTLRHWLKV

In the case of `O=C(O)/C=C\C(=O)O`, the call in experiment [1], in [2] and in [3] was inactive.

Regarding `COC(=O)[C@]1(C)CCC[C@@]2(C)[C@H]1CC=C1C=C(C(C)C)CC[C@@H]12`, the result in [4] was inactive.

In the case of `CN(C)Cc1cc(C(C)(C)C)c(O)c(C(C)(C)C)c1`, the result in experiment [5], in experiment [6], in experiment [7], in experiment [8] and in [10] was inactive. For the same molecule, the AC50 in experiment [9] is 15 µM (active).

As to `O=C(C(=O)c1ccccc1)c1ccccc1`, the AC50 was 9.56 µM (active) in [11], 1.86 µM (active) in experiment [12] and 1.07 µM (active) in [13].

Regarding `CCCCCCCCCC/C=C/C1CC(=O)OC1=O` (stereo not drawn), the outcome in experiment [14] was inactive.

Regarding `COC(OC)C(C)c1ccccc1` (stereo not drawn), the call in experiment [14] and in experiment [15] was inactive.

For the molecule `CCCCCC1CCCC(=O)O1` (stereo not drawn), the outcome in [16] was inactive.

As for `Oc1cccc2ccccc12`, the molecule was called inactive in experiment [17] and in experiment [6]. For the same molecule, the AC50 in experiment [5] was 7.48 µM (active).

Regarding `CCCCCC[C@@H](O)C/C=C\CCCCCCCC(=O)O`, the AC50 in [17] is 149 µM (active); in experiment [5], 30.9 µM (active). Also, the result in experiment [6], in experiment [4], in experiment [1], in [2] and in experiment [3] was inactive.

With `CCCc1c(OCCCCc2nn[nH]n2)ccc(C(C)=O)c1O`, the result in experiment [17] was inactive.

`C=CC(C)(CCC=C(C)C)OC(=O)c1ccccc1` (stereo not drawn): the call in experiment [15] was inactive.

In the case of `CC[N+](CC)(CC(=O)Nc1c(C)cccc1C)Cc1ccccc1`, the AC50 in experiment [18] is 0.132 µM (active); in experiment [19], 0.419 µM (active). For the same molecule, the molecule was called inactive in experiment [12] and in experiment [16].

Turning to `CC[N+](CC)(CC(=O)Nc1c(C)cccc1C)Cc1ccccc1` (tested in a mixture with another compound), the results for the AC50 in experiment [11], in experiment [12] and in [9] were 4.38 µM (active), 3.68 µM (active) and 1.05 µM (active), respectively. Also, the result in experiment [5], in [6], in experiment [7], in experiment [8] and in experiment [10] was inactive.

Turning to `CC(=O)CC(=O)OC(C)(C)C`, the molecule was classed as inactive in experiment [14] and in experiment [15].
